# Measured values taken from ChEMBL document CHEMBL2218924, “A broad activity screen in support of a chemogenomic map for kinase signalling research and drug discovery” (Biochem J, 2013).
# How the values were obtained:
# [1] = molecular target: Tyrosine-protein kinase SYK (Homo sapiens) (UniProt P43405); conditions: at 10 µM
# [2] = molecular target: T1, Mitogen-activated protein kinase kinase kinase 7 (Homo sapiens) (UniProt O43318); conditions: at 1 µM
# T1 sequence (whole entry): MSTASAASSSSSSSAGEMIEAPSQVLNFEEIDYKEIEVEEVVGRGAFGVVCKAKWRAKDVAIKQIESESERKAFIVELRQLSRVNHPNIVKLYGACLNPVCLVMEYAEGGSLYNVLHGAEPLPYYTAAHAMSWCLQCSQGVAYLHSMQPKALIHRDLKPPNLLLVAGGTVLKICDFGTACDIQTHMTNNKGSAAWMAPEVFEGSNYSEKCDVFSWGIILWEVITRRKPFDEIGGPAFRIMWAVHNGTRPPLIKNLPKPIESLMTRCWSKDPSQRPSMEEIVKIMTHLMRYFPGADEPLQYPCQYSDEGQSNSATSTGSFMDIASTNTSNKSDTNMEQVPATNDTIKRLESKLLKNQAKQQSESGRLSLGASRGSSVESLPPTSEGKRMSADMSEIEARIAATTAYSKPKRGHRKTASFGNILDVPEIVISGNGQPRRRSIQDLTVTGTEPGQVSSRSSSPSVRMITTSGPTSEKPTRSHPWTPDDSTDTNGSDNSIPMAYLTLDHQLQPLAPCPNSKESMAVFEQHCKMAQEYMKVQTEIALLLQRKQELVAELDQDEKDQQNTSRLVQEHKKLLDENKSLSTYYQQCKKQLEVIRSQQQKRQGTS
# [3] = molecular target: T1, Mitogen-activated protein kinase kinase kinase 7 (Homo sapiens); conditions: at 10 µM
# [4] = molecular target: T2, Serine/threonine-protein kinase TAO1 (Homo sapiens) (UniProt Q7L7X3); conditions: at 1 µM
# T2 sequence (whole entry): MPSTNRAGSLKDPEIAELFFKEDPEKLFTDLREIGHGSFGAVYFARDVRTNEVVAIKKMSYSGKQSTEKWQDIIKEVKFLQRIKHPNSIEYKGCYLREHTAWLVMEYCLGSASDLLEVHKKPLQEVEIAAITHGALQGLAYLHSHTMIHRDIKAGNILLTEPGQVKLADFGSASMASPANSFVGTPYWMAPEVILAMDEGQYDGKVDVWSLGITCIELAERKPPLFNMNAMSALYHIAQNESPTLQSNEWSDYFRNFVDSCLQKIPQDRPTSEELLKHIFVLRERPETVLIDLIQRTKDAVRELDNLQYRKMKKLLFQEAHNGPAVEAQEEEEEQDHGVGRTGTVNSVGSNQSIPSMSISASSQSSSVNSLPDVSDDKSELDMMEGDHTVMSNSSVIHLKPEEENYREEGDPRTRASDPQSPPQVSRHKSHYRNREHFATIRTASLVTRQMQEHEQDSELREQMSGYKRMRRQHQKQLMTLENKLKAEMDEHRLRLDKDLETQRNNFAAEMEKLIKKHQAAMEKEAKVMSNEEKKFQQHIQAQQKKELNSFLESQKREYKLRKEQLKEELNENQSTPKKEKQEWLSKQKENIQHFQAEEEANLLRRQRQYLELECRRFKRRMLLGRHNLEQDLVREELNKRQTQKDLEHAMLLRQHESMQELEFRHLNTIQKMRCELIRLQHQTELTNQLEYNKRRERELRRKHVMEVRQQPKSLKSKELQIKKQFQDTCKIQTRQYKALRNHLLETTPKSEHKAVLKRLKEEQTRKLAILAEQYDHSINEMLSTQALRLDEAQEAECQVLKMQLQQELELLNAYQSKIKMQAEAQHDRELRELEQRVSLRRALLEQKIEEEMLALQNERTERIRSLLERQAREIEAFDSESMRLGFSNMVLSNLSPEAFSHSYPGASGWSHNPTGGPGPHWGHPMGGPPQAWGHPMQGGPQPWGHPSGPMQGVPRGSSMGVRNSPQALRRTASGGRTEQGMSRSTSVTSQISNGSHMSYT
# [5] = molecular target: T2, Serine/threonine-protein kinase TAO1 (Homo sapiens); conditions: at 10 µM
# [6] = molecular target: T3, Serine/threonine-protein kinase TAO2 (Homo sapiens) (UniProt Q9UL54); conditions: at 1 µM
# T3 sequence (whole entry): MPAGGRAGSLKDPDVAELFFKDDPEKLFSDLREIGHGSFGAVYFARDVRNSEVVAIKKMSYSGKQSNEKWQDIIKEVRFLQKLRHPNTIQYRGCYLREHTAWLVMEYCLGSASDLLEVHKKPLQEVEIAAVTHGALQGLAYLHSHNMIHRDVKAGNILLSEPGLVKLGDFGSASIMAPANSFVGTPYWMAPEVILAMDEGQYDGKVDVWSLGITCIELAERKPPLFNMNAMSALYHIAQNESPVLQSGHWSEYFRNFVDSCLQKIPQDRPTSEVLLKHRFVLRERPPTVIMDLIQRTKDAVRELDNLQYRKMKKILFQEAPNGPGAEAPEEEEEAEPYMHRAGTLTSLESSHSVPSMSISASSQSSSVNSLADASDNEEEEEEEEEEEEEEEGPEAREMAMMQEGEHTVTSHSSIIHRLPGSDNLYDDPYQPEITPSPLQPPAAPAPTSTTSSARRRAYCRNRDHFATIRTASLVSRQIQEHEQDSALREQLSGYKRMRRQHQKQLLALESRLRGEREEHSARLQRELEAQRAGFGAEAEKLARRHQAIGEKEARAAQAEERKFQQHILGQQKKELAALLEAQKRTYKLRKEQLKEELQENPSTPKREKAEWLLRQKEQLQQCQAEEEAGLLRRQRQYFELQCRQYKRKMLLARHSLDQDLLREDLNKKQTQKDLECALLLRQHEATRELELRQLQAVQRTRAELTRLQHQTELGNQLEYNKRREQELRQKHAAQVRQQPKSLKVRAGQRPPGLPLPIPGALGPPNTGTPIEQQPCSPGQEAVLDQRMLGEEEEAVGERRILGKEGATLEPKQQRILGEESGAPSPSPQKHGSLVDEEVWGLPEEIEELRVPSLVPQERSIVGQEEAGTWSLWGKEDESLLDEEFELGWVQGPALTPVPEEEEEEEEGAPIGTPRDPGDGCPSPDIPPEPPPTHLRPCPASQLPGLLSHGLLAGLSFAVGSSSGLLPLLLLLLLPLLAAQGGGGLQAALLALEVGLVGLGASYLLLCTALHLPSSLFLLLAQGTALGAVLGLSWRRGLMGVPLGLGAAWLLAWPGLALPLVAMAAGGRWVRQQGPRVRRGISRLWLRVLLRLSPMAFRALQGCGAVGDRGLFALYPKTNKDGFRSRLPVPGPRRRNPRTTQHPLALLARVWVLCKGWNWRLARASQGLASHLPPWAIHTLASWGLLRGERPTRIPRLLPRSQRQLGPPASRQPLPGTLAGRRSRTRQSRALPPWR
# [7] = molecular target: T3, Serine/threonine-protein kinase TAO2 (Homo sapiens); conditions: at 10 µM
# [8] = molecular target: T4, Serine/threonine-protein kinase TAO3 (Homo sapiens) (UniProt Q9H2K8); conditions: at 1 µM
# T4 sequence (whole entry): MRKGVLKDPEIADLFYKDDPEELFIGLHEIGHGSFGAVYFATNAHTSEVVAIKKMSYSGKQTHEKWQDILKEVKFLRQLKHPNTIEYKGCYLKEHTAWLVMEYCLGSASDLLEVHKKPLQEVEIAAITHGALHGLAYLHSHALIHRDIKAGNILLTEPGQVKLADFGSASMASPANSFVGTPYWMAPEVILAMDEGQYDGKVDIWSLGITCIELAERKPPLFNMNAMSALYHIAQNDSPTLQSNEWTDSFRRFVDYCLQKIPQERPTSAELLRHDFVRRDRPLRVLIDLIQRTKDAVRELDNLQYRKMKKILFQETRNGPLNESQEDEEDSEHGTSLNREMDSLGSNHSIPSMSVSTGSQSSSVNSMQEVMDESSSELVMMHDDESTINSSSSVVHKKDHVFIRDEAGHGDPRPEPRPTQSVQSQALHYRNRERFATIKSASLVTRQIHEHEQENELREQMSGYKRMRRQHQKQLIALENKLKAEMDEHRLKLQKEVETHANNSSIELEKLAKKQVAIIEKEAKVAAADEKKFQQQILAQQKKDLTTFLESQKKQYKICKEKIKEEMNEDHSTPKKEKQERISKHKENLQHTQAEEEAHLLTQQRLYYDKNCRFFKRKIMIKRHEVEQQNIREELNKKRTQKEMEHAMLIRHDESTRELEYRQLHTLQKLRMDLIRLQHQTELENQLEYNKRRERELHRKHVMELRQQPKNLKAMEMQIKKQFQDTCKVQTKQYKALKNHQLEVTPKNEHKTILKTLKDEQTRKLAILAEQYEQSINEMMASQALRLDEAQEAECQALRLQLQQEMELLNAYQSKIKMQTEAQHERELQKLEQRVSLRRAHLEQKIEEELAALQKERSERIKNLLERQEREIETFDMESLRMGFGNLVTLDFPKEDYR
# [9] = molecular target: T4, Serine/threonine-protein kinase TAO3 (Homo sapiens); conditions: at 10 µM
smiles,measurement,setting,value
Nc1cccc(-c2cc3c(Oc4cccc(O)c4)ncnc3[nH]2)c1,residual activity,[1],3%
same,residual activity,[2],48%
same,residual activity,[3],8%
same,residual activity,[4],82%
same,residual activity,[5],39%
same,residual activity,[6],78%
same,residual activity,[7],26%
same,residual activity,[8],84%
same,residual activity,[9],37%
